Reference: PubChem BioAssay (Tox21)
Unmarked numbers belong to inactive results. Entries that show only a call come without a potency. Calls of active or inactive are those of the source. Unless noted, calls come from the whole dose curve; as a rule, active = well fitted curve in the direction sought with a large enough effect in the repeat runs; inconclusive = weak or mixed curves; inactive = flat fitted curve, though single readings scatter.

Assays:
[1] = qHTS assay to test for compound auto fluorescence at 535 nm (green) in HEK293 cells (AID 720680)
[2] = qHTS assay to test for compound auto fluorescence at 460 nm (blue) in HEK293 cell free culture (AID 720681)
Outline: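 Compounds were added to cell-free DMEM with 10% FBS and fluorescence read directly. The blue channel used 405 nm excitation and 460 nm emission, with triamterene as the reference fluorophore.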

[3] = qHTS assay to test for compound auto fluorescence at 535 nm (green) in HEK293 cell free culture (AID 720682)
Outline: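 Each library compound, or DMSO control, is added by pintool to medium alone, comprising DMEM and 10% FBS. Emission at 535 nm following 485 nm excitation is quantified against fluorescein.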

[4] = qHTS assay to test for compound auto fluorescence at 590 nm (red) in HEK293 cell free culture (AID 720683)
Outline: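 Cell-free wells of DMEM with 10% FBS received compound, and intrinsic fluorescence was read at excitation/emission 540/590 nm. Values expressed as equivalence to Rose Bengal sodium.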

[5] = qHTS assay to test for compound auto fluorescence at 590 nm (red) in HepG2 cell free culture (AID 720684)
Outline: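 Compounds are added to culture medium (MEM, 10% FBS) lacking cells, then fluorescence is read at excitation 540 nm, emission 590 nm, with Rose Bengal sodium as the equivalency standard.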

[6] = qHTS assay to test for compound auto fluorescence at 460 nm (blue) in HepG2 cell free culture (AID 720685)
Outline: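 Compound (23 nL) or DMSO pinned into cell-free MEM with 10% FBS; blue fluorescence read at 405/460 nm excitation/emission, expressed as auto-fluorescence equivalency to triamterene.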

[7] = qHTS assay to test for compound auto fluorescence at 535 nm (green) in HepG2 cell free culture (AID 720686)
[8] = qHTS assay to test for compound auto fluorescence at 460 nm (blue) in HepG2 cells (AID 720687)
Outline: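 HepG2 cells in MEM with 10% FBS, attached overnight at 37 C, were exposed to compound or DMSO for 1 hr at 37 C, 5% CO2. Blue fluorescence was read at 405/460 nm, with triamterene as reference fluorophore.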

[9] = biological target: Glucocorticoid receptor (Homo sapiens) (UniProt P04150); assay: qHTS assay to identify small molecule agonists of the glucocorticoid receptor (GR) signaling pathway (AID 720691; active = well fitted activation curve with a large enough effect in the signal ratio in the repeat runs, not every such curve was filed as active; inconclusive = weak or mixed curves, or effect the other way; inactive = no such curve, though single readings can be large or run the other way; the % refers to the signal ratio; note: potency is the fitted concentration of half-maximal effect)
Glucocorticoid receptor (Homo sapiens), sequence (P04150 whole entry, looked up): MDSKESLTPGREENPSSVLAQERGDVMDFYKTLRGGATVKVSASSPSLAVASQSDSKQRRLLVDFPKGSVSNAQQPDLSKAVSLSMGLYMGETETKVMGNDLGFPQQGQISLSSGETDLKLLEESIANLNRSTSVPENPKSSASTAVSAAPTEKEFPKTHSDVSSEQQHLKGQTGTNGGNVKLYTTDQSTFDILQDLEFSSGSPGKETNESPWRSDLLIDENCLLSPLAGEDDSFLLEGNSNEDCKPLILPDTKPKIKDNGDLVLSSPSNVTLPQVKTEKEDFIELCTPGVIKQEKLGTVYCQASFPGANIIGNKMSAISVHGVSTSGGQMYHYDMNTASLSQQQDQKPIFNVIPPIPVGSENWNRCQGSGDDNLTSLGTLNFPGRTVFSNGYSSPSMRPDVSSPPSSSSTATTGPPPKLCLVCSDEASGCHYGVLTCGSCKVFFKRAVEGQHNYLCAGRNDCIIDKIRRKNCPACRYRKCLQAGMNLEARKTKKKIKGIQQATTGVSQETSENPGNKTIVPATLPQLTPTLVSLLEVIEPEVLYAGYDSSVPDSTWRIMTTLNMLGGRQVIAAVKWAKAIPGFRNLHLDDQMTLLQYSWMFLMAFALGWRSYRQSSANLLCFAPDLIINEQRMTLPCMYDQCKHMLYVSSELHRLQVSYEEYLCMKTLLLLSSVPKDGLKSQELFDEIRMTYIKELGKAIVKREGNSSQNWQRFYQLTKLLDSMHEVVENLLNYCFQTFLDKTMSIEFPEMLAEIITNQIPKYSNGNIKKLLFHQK
Outline: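 GR-bla HeLa cells (beta-lactamase reporter under glucocorticoid response element) were plated 4 h at 37 C/5% CO2, given compounds in DMSO, and incubated 18 h at 37 C. LiveBLAzer B/G FRET substrate was added for 2 h at room temperature, then fluorescence intensity read.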

SMILES | outcome [1] | outcome [2] | outcome [3] | outcome [4] | outcome [5] | outcome [6] | outcome [7] | outcome [8] | Potency [9]
CCNC(=O)NCCCOc1cccc(CN2CCCCC2)c1 | inactive | inactive | inactive | inactive | inactive | inactive | inactive | inactive | inactive
CC(C)CCC(=O)CCC(C)C | inactive | inactive | inactive | inactive | inactive | inactive | inactive | inactive | inactive
CCCCOC(=O)C(=O)OCCCC | inactive | inactive | inactive | inactive | inactive | inactive | inactive | inactive | inactive
Nc1ccc(/C=C/c2ccc(N)cc2S(=O)(=O)O)c(S(=O)(=O)O)c1 | inactive | inactive | inactive | inactive | inactive | inactive | inactive | inactive | inactive
c1ccc(CNc2ncnc3nc[nH]c23)cc1 | inactive | inactive | inactive | inactive | inactive | inactive | inactive | inactive | inactive
CC(=O)Nc1ncc([N+](=O)[O-])s1 | inactive | inactive | inactive | inactive | inactive | inactive | inactive | inactive | inactive
C=C(C)C(=O)OC | inactive | inactive | inactive | inactive | inactive | inactive | inactive | inactive | inactive
CCCCOC(=O)[C@@H](C)Oc1ccc(Oc2ccc(C(F)(F)F)cn2)cc1 | inactive | inactive | inactive | inactive | inactive | inactive | inactive | inactive | inactive
C=CCOc1c(Br)cc(C(C)(C)c2cc(Br)c(OCC=C)c(Br)c2)cc1Br | inactive | inactive | inactive | inactive | inactive | inactive | inactive | inactive | inactive
O=C(/C=C/c1ccccc1)NCCO | inactive | inactive | inactive | inactive | inactive | inactive | inactive | inactive | inactive
CC1=CC[C@H](CC=O)C1(C)C | inactive | inactive | inactive | inactive | inactive | inactive | inactive | inactive | inactive
CC(=O)OCC(=O)[C@@]1(O)[C@H](OC(C)=O)C[C@H]2[C@@H]3CCC4=CC(=O)C=C[C@]4(C)[C@@]3(F)[C@@H](O)C[C@@]21C | inactive | inactive | inactive | inactive | inactive | inactive | inactive | inactive | 134 nM [inconclusive] (active)
